# Compound activity as filed in PubChem BioAssay.
# The entries come from a sample that favours hits as a whole.
# RORg inh = inhibitors of mouse ROR gamma transcriptional activity. P51450. Drosophila S2 Gal4-RORgamma UAS-luciferase reporter, 20 h. Potency, µM (highest dose often 53.6 µM), for the others: at the top dose activity change, negative = inhibition, actives largely listed as inhibitors. 310,000 tested, 5.4% active; also: potency is read from the fitted curve at half-maximal effect; % is scaled to controls: 0 for no effect and ±100 for the full control effect; nearly all actives have a fitted effect of over 60% in size
#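 Drosophila Schneider cells stably carrying a metallothionein-driven Gal4 DBD–ROR gamma fusion and a UAS-Photinus luciferase reporter were exposed to compound for 1 hr, then induced with copper sulfate (700 uM final) for 20 hr at ambient temperature before luminescence reading.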
# ERG Ets-DNA blk = blocks human ERG Ets domain binding to DNA. fluorescence polarization, His-ERG Ets domain / labelled DNA. 370,000 tested, 0.028% active. Potency, µM (top dose mostly 76.9 µM), for inactives: at the top dose FP activity, negative = inhibition, most hits filed as inhibitors; active = well fitted inhibition curve with a large enough effect in the polarisation, with a control signal flat; inconclusive = small, poorly fitted or top-dose-only effect, or effect the other way, or a change in a side signal; inactive = no such curve, though single readings can be large or run the other way; the % refers to the polarisation;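 also: polarization taken with two DNA probes labelled with fluorescein and Texas red; potency is read from the fitted curve at half-maximal effect; % of control where 0% means no effect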
# Target sequence (P11308 whole entry, looked up, the tested form may be a part): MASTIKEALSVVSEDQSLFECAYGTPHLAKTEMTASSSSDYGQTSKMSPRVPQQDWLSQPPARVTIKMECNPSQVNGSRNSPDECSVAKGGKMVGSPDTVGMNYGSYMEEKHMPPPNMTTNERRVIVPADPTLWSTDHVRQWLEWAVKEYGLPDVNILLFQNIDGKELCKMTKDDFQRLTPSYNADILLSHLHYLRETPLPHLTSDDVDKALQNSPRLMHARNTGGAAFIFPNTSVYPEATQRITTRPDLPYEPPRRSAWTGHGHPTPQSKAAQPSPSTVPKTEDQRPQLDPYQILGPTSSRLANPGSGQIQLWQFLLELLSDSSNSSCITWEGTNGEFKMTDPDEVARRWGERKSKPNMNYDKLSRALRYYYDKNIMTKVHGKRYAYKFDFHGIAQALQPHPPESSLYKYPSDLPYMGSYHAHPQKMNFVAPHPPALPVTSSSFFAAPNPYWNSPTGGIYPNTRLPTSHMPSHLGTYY
#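 His-tagged ERG Ets domain (1 uM in the protein solution; 300mM KCl, 50mM Tris-HCl, 1mM EDTA, 1mM DTT, pH 7.5) received compound, then a probe mix of 5 nM fluorescein-DNA and 100nM Texas-615-DNA. Fluorescence polarization was read for both dyes.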
# Integrin act MD = activates integrin-mediated alleviation for muscular dystrophy. Potency, µM (series often up to 38.3 µM), for inactives: top-dose activation, most hits filed as activators. alpha7betagal myoblasts, beta-gal FDG fluorescence, 48 h. AID 624291. 350,000 tested, 0.064% active;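 also: potency is read from the fitted curve at half-maximal effect; 100% = response of the positive control SU9516; nearly all actives have a fitted effect of over 60% in size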
#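 Alpha7betagal+/- myoblasts (passage 13) were plated 16-24 hr, then exposed to compounds (1:260 dilution of DMSO stock) for 48 hours at 37C. After MPER lysis, β-galactosidase reporter activity was read as FDG fluorescence (ex 480/em 540) after 30 minutes.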
# Giardia kill = Giardia lamblia killing | Giardia lamblia trophozoite viability | activity change, % at 7.66 µM, hits read low | 340,000 tested, 0.15% active | AID 540267; in the data active = activity change below about -80%; inconclusive = between about -30% and that limit;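 also: parasites exposed to compound for two days anaerobically before the ATP read; % is scaled to controls: 0 for no effect and ±100 for the full control effect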
#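 ATP-content bioluminescence gauges trophozoite survival. Cells (100/well) receive compound and incubate anaerobically for 48 hrs at 37 deg C; detection reagent follows for 15-30 min at room temperature.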
# VP16 counter = Gal4-VP16 reporter inhibition counter-screen | AID 2546 | Potency, µM (top dose mostly 53.6 µM), without a hit: top-dose activity, negative = inhibition, usual class: inhibitors | 310,000 tested, 3.5% active | Drosophila S2 Gal4-VP16 UAS-luciferase, luminescence, 20 h;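 also: Gal4-VP16 expression switched on by copper sulfate through the metallothionein promoter; potency is read from the fitted curve at half-maximal effect; % is scaled to controls: 0 for no effect and ±100 for the full control effect; nearly all actives have a fitted effect of over 50% in size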
# * marks the source's active call; other numbers are inactive results; ? = inconclusive; · = not tested or not shown; [ ] = another dose, or the depositor's remark. Unless noted, calls follow the shape of the dose curve; as a rule, active = well fitted curve in the direction sought with a large enough effect; inconclusive = small, poorly fitted or top-dose-only effect, or another doubt; inactive = no such curve, though single readings can be large; an effect the other way counts as inactive or inconclusive.
SMILES,RORg inh,ERG Ets-DNA blk,Integrin act MD,Giardia kill,VP16 counter
CC12CC(c3ccccc3O1)C(/C(N)=N/NC(=O)c1ccc(F)cc1)C(=O)N2 (centres undefined),4.5µM*,11%,-26%,10,?
COc1ccc(OC)c(S(=O)(=O)N2CCC(C(=O)NC3CC3)CC2)c1,2%,-8%,-9%,17,-18%
CN1CCC2(CC1)CCN(C(=O)c1ccncc1)CC2,-13%,·,·,·,1%
COc1cccc(-c2nnc(NC(=O)c3ccccc3Br)o2)c1,5µM*,21%,-7%,-7,3.2µM*
Cc1ccc(NC(=O)c2sc3ccccc3c2Cl)nc1,?,·,25%,?,?
Cc1ccccc1C1CC(=O)Oc2cc(C)c(Br)c(C)c21 (centres undefined),-8%,·,·,·,-21%
COc1ccccc1-n1cc(-c2ccc(Br)cc2)[nH]c1=S,4.5µM*,-1%,11%,-2,10µM*
CCCC(=O)O[C@]1(C(=O)CCl)[C@@H](C)C[C@H]2[C@@H]3CCC4=CC(=O)C=C[C@]4(C)[C@@]3(F)C(=O)C[C@@]21C,10µM*,0%,·,-11,-3%
Clc1ccc(/C=N/Nc2nc(Cl)nc3ccccc23)cc1,-22%,-1%,3%,-10,?
O=C(Nc1nnc(-c2cccnc2)o1)c1cccc(Cl)c1,0.5µM*,14%,-14%,2,0.71µM*
CSc1ccc(-c2nnn(CC(=O)Nc3sc4c(c3C#N)CCC(C(C)(C)C)C4)n2)cc1 (centres undefined),·,7%,·,·,·
Cc1ccc(C(=O)N/N=C\c2ccc[nH]2)cc1[N+](=O)[O-],2µM*,-3%,5%,23,?
COc1cc2c(cc1OC)C(C)N(C(=S)NC(=O)c1ccccc1)CC2 (centres undefined),1.3µM*,-1%,2%,7,2.2µM*
CCCCn1c(SCC(=O)Nc2cccc(OC)c2)nc2ccc(N3CCOCC3)cc2c1=O,5µM*,-5%,-12%,4,13µM*
COc1ccc(C(=O)NC(=S)NCc2ccco2)cc1OC,18µM*,-10%,-37%,2,16%[0.365 µM]
CN1/C(=C\C(=O)COC(=O)Cn2nnc(-c3ccccc3)n2)C(C)(C)c2ccccc21,32%,14%,-17%,1,28µM*
CCOC(=O)Cc1csc(N/N=C\c2cccc(Br)c2)n1,10µM*,1%,8%,-7,?
CC(=O)N=c1sc2ccccc2n1C,-6%,-1%,13%,-1,15%
Cc1ccc(NC(=O)Cn2sc3nc(C)cc(C)c3c2=O)c(Cl)c1,?,-1%,2%,34,?
CCc1nnc(NC(=O)CC23CC4CC(CC(Br)(C4)C2)C3)s1,-26%,-5%,8%,19,-5%
COc1cccc(NC(=O)C2CC(=O)N/C(=N/NC(=O)c3ccc(C)cc3)S2)c1 (centres undefined),6.3µM*,-4%,31%,-13,11µM*
CC1CCCN(CC(O)COc2ccc(S(=O)(=O)N3CCCC3)cc2[N+](=O)[O-])C1 (centres undefined),·,19%,4%,-3,·
NCCCCCCN,9%,·,·,·,11%
Cc1ccc2nc(-c3ccc(NC(=O)COc4ccccc4)cc3)sc2c1,·,0%,·,·,·
Cc1ccc(-n2ncc(C(=O)NCCc3ccccc3)c2C2CCN(C(=O)OC(C)(C)C)CC2)c(C)c1,·,1%,·,·,·
SMILES,RORg inh,ERG Ets-DNA blk,Integrin act MD,Giardia kill,VP16 counter
O=C1/C(=C/N(C(=O)c2ccco2)c2ccc(Br)cc2)Sc2ccccc21,35µM*,82%,-8%,-15,13µM*
O=C(CCCN1C(=O)/C(=C/c2ccco2)SC1=S)Nc1ccccc1C(=O)O,5%,72%,0%,-6,1%
COc1cc(CN(C)Cc2cc(=O)n3ccsc3n2)ccc1OC(F)F,-15%,7%,-40%,-4,16µM*
COc1ccccc1NC(=O)COC(=O)c1ccccc1C(=O)N1CCN(c2ccccc2)CC1,29%,15%,2%,-9,-12%
COc1ccc(NC(=S)N(Cc2ccc(N(C)C)cc2)Cc2ccco2)cc1,13µM*,1%,-7%,-5,20µM*
Cc1cccnc1NC(=S)NC(=O)/C=C/c1ccco1,2.8µM*,2%,-30%,0,7.9µM*
CCOC(=O)Cc1csc(N/N=C/c2ccccc2)n1,16µM*,-3%,16%,0,-28%
COc1ccc(OC)c(NC(=O)c2c(NC(=O)CNCc3ccco3)sc3c2CCC3)c1,?,1%,-7%,9,2.2µM*
